Screening results from PubChem.
ALDH1A1 inh – ALDH1A1 (human) enzyme inhibition; P00352; Purified ALDH1A1, NADH fluorescence, propionaldehyde substrate; Potency, µM (top dose mostly 75.3 µM), inactives show top-dose activity, negative = inhibition, most hits filed as inhibitors; 220,000 compounds, 7.3% hits; active = well fitted inhibition curve with a large enough effect, not every such curve was filed as active; inconclusive = small, poorly fitted or top-dose-only effect, or another doubt; inactive = no such curve, though single readings can be large or run the other way;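 note: potency is the fitted concentration of half-maximal effect; plate controls were no enzyme wells and a reference inhibitor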
aGal spleen mod – inhibitors or activators of human alpha-galactosidase in spleen homogenate; AID 2107; 240,000 compounds, 0.008% hits; Potency, µM (series often up to 80 µM), for the others: at the top dose activity change, negative = inhibition, usual class: inhibitors; human spleen homogenate, 4MU-alpha-Gal fluorescence, 40 min;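 note: potency is the fitted concentration of half-maximal effect; 0% = enzyme with vehicle and -100% = no enzyme basal signal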
Target sequence (P06280 32-429 limits assumed): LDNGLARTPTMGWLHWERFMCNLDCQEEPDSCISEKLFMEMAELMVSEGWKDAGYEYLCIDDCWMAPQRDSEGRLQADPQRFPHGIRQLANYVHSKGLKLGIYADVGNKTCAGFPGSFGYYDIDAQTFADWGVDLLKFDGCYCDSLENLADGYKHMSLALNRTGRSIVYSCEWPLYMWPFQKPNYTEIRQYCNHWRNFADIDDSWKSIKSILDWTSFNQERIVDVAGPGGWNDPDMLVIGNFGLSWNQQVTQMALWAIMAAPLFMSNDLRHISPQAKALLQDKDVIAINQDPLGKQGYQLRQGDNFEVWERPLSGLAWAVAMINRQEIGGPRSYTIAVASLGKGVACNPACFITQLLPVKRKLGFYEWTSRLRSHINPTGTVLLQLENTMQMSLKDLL
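Human spleen homogenate (1 ug) as enzyme source, 4-methylumbelliferyl-alpha-D-galactopyranoside 1 mM final, citrate/phosphate pH 5.0 with 0.01% Tween-20. Compounds 40 min at 37C, NaOH/glycine stop; fluorescence Ex 365/Em 440, Hill-fit AC50.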
HPGD block – HPGD (human) dehydrogenase inhibition. Potency, µM, for the others: at the highest dose activity change, negative = inhibition, most hits filed as inhibitors. purified HPGD, NADH fluorescence kinetic, PGE2 substrate. 150,000 compounds, 4.3% hits; active = well fitted inhibition curve with a large enough effect, not every such curve was filed as active; inconclusive = small, poorly fitted or top-dose-only effect, or another doubt; inactive = no such curve, though single readings can be large or run the other way; note: potency is the fitted concentration of half-maximal effect
Target sequence (P15428 whole entry, looked up): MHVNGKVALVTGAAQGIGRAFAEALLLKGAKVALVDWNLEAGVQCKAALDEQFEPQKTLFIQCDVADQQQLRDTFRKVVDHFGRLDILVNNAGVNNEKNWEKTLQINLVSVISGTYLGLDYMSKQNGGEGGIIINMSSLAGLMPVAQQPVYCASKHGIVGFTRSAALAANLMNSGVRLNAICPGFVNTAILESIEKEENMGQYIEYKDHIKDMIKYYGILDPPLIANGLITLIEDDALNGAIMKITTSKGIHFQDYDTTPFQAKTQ
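20 nM HPGD preincubated 15 min at room temperature with compound in 50 mM Tris-HCl pH 8, 0.01% Tween 20. Started with 1 mM NAD+ and 30 uM prostaglandin E2; NADH fluorescence (360/450 nm) read 5 times over 30-s intervals, last minus first.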
GLA inh pH 4.5 – alpha-galactosidase A (human) inhibition, pH 4.5; P06280; purified enzyme, 4-MU-alpha-Gal fluorescence, pH 4.5; activity change, negative = inhibition, % at 105 µM; 230,000 tested, under 10 active; AID 1467;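 note: 0% = full activity with enzyme and -100% = basal without enzyme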
ALOX12 inhib – inhibitors of human 12-lipoxygenase (ALOX12) | P18054 | purified 12-hLO, xylenol orange hydroperoxide absorbance | Potency, µM (titrated, usually from 57.1 µM), inactives show at the top dose activity change, negative = inhibition, hits mostly inhibitors | 150,000 compounds, 0.12% hits; note: potency is the fitted concentration of half-maximal effect; nearly all actives have a fitted effect of over 55% in size
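150 nM 12hLO, 25 mM Hepes pH 7.0 + 0.01% Triton X-100; cpd preinc 15 min RT; 40 uM arachidonic acid, 30 min RT; Fe-XO 30 min; A573/A405 ratio as read-out.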
PNC inhibitor – inhibitors of perinucleolar compartment assembly. 140,000 compounds, 3.1% hits. PC3M PTB-GFP, PNC prevalence imaging, 16 h; active compounds read low. activity change (PNC), negative = inhibition, % at 10 µM;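 active = readout at or below -70, meaning at least 70% loss of cells showing the perinucleolar compartment, a nuclear body marking cancer cells; inconclusive = readout between -30 and a set limit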;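 note: plate controls were DMSO wells for no effect and camptothecin positive control wells for full effect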
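PC3M cells stably expressing PTB-GFP, 750–1000 cells/well, treated 16 h at 37 °C with compound (23 nl of library stock), in duplicate. After paraformaldehyde fixation and Hoechst stain, imaged at 20x; PNC prevalence scored by image analysis.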
An asterisk follows results filed as active; ? = inconclusive; / = no result shown; [ ] = another dose, or the depositor's remark. In the library only some 10% were active in any assay of this set; here they are far more common. Unless noted, calls come from the whole dose curve; as a rule, active = well fitted curve in the direction sought with a large enough effect; inconclusive = small, poorly fitted or top-dose-only effect, or another doubt; inactive = no such curve, though single readings can be large; an effect the other way counts as inactive or inconclusive. Unless noted, % is set by controls: 0 for no effect and ±100 for the full control effect.

SMILES	ALDH1A1 inh	aGal spleen mod	HPGD block	GLA inh pH 4.5	ALOX12 inhib	PNC inhibitor
CCC1CC=CC2C1C(=O)N(Cc1ccccc1)C2c1ccoc1 (centres undefined)	/	3.4%	/	/	/	/
CC(=O)N1CCC2(CCCN(c3ccc(-c4ccccc4)cc3)C2)CC1	?	7.8%	?	/	-27.1%	/
Cc1cc(Cc2c(C)c(C)c(Cc3cc(C)cc(C(C)(C)C)c3O)c(C)c2C)c(O)c(C(C)(C)C)c1	7.3%[13.5 µM]	/	-6.0%	/	-4.6%[11.4 µM]	/
O=C(c1ccncc1)N1CCN(C(=O)c2ccco2)CC1	-3.4%	5.2%	-15.3%	-4.1	-0.4%	-3.7
O=c1cc(O)c2sc(Nc3ccc(Cl)c(F)c3)nc2[nH]1	/	-9.9%	/	6.0	/	/
O=C(O)C(Cl)(c1ccccc1)c1ccccc1	-9.7%[13.5 µM]	/	-4.3%	/	-2.0%[11.4 µM]	/
Cn1cccc1Cc1nnc(SCC(=O)Nc2ccc(F)cc2F)n1-c1ccc(F)cc1	?	2.4%	-9.7%	1.1	-8.1%	?
Cc1cc(C)n(Cc2ccc(NC(=O)c3c([N+](=O)[O-])c(C)nn3C)cc2)n1	?	9.5%	-13.1%	0.4	9.5%	30.9
COCC(=O)N1CCc2nc(-c3ccc(OC)cc3C)c3c(c2C1)CO[C@@H](c1ccccc1)C3	4.0%[13.5 µM]	-2.8%[17.5 µM]	-9.9%	-3.1	2.8%[11.4 µM]	/
N#Cc1ccc(CN2CCC3(CC2)CCN(C(=O)c2ccco2)CC3)cc1	2.3%	-3.0%	-2.5%	/	3.5%	/
CN=C(Nc1ccc(Cl)cc1)c1ccc(C(F)(F)F)cc1	11.5%	-1.6%	-6.9%	-29.8	6.6%	64.8
O=C(/C=C/c1cn(CC(O)CN2CCCCC2)c2ccccc12)c1cccs1 (centres undefined)	14.1µM*	3.3%	-18.6%	3.9	-7.1%	?
CCOc1ncccc1C(=O)OCc1nnc(-c2ccccc2)o1	6.4%	-7.7%	15.8µM*	10.7	-5.2%	-22.5
O=C(NC(=S)NNS(=O)(=O)c1ccccc1)c1cccnc1	?	-3.0%	/	-1.5	/	/
CCCCCCCCCCCCOC1OC(CO)C(O)C(O)C1NC(C)=O (centres undefined)	7.7%	4.9%	-3.8%	9.5	-1.4%	50.9
C/C(=N\Nc1ccccn1)c1ccc(S(=O)(=O)NCc2ccco2)cc1	29.0%	-3.3%	-13.1%	-12.9	-2.5%	-82.8*
CCc1nc(N)c(C#N)c(-c2cccc3ccccc23)c1C	7.6%	7.0%	-24.5%	-1.3	1.1%	-100.0*
CCC(NC(=O)Nn1cnnc1)(C(F)(F)F)C(F)(F)F	1.5%	1.5%	-17.5%	-0.4	0.7%	-100.0*
O=C(CCSc1ccccc1)NC1CCCC1	-3.5%	-6.6%	14.1µM*	-2.5	10.9%	16.7
CCOc1ccccc1-n1c(SCC(=O)N2CCCc3ccccc32)nnc1-c1cccnc1	12.6µM*	1.9%	-0.7%	2.8	-1.2%	20.7
CCOC(=O)/C(C#N)=C/c1cc2ccccc2nc1N1CCCCC1	18.9µM*	2.1%	/	6.0	/	/
CN(C)c1nc2c(Br)c(Br)c(Br)c(Br)c2[nH]1	-11.6%	-17.7%	-19.1%	-1.4	-6.8%	/
CC1(C)CC(=O)C2=C(C1)OC(N)=C(C#N)C2c1ccoc1 (centres undefined)	?	2.5%	/	-1.5	/	/
Cc1ccccc1NC(=O)CCSc1nnnn1-c1ccccc1	8.91µM*	2.2%	-10.4%	3.7	1.2%	43.3
CC(C)COC(=O)NCCOC(=O)Nc1cccc(Cl)c1	3.5%	-0.7%	-9.8%	0.6	1.8%	?
SMILES	ALDH1A1 inh	aGal spleen mod	HPGD block	GLA inh pH 4.5	ALOX12 inhib	PNC inhibitor
O=C(CC(Nc1ccc(F)cc1)C(=O)O)c1ccccc1 (centres undefined)	?	1.1%	-6.2%	-3.2	-3.0%	?
Cc1cccc(OCCn2c(=S)[nH]c3ccccc32)c1	1.26µM*	-2.8%	2µM*	0.4	28.2µM*	?
C=CCOc1ccc(C(=O)N(Cc2ccc(N(C)C)cc2)C2CCS(=O)(=O)C2)cc1 (centres undefined)	10µM*	-3.5%	-15.0%	-6.0	0.7%	32.6
CCNc1sc(C(=O)c2cccs2)c(N)c1C#N	8.91µM*	1.2%	-19.8%	-3.3	-28.7%	20.4
C=CCNc1cnn(-c2ccc(C)cc2)c(=O)c1Sc1ccc(C)cc1	10µM*	-5.8%	/	-10.0	/	/
COc1c(Cl)cc(-c2noc(C)c2C(=O)NCCc2ccc(C)cc2)cc1Cl	-11.0%	-1.0%	-10.9%	-23.6	-2.8%	23.3
CC1=NN(Cc2ccccc2)C(=O)C1C(c1ccncc1)C(C#N)C#N (centres undefined)	/	4.2%	/	0.2	/	/
COc1ccc(NC(=S)NNC(=O)COc2ccc(Cl)cc2Cl)cc1	6.9%	5.5%	4.47µM*	8.8	-4.6%	-7.1
CCOc1ccccc1OCCn1ncc2ccc(OC)c(OC)c2c1=O	?	-11.7%	-19.1%	-8.0	-6.0%	15.2
CCOc1ccc(C(=O)NC(=S)Nc2ccc(N3CCC(C)CC3)cc2)cc1[N+](=O)[O-]	7.94µM*	6.5%	-30.0%	9.5	-2.7%	-118.9*
CC(C)C(=O)NC(=O)C1CCCN1C(=O)/C=C/c1ccccc1 (centres undefined)	-1.2%[13.5 µM]	-1.6%[17.5 µM]	/	/	/	/
Cc1cc2c(cc1C)-c1nnnn1C(C)(C)C2	7.08µM*	-6.8%	-4.3%	4.9	0.9%	11.9
O=S(=O)(NCCC1=CCCCC1)c1cccc(S(=O)(=O)N2CCOCC2)c1	10µM*	3.7%	/	-1.7	-1.7%	10.2
COc1ccccc1NC(=O)CN1CCN(CC(=O)Nc2ccc3c(c2)OCO3)CC1	11.2µM*	-7.4%	-13.1%	-1.5	-5.3%	16.9
Brc1ccc2nc(-c3cccs3)c(NCC3CCCO3)n2c1 (centres undefined)	7.94µM*	8.9%	/	-7.8	/	/
N#CC(c1ccccc1)c1ccc(=O)[nH]n1 (centres undefined)	?	-8.6%	/	9.8	/	/
CN(CC(=O)Nc1ccc(F)c(F)c1F)c1cnccn1	-6.8%	-0.2%	-6.2%	2.3	-2.6%	-100.0*
O=C(c1cnccn1)N1CCC2(CCCN(c3ccncc3)C2)CC1	3.9%	8.2%	-0.2%	/	-1.5%	/
CCn1cc(-c2cc(C(=O)O)c3ccccc3n2)cn1	?	-0.6%	/	-0.4	/	/
O=C(CCCn1c(=O)[nH]c2cc(Cl)ccc2c1=O)NCC1CCCO1 (centres undefined)	-6.9%	1.9%	-14.6%	0.2	2.0%	-118.9*
C#CCOC(=O)NC(/C=C/CCCC)c1ccccc1 (centres undefined)	8.5%	2.9%	-8.6%	-1.7	0.8%	/
